Bioassay records as filed in PubChem BioAssay.
Sampled rows, rich in hits. Any-hit rate of the full collection: about 0.4%.
UDG counterscr: blocks uracil-DNA glycosylase in AID counter-screen. FRET deamination/UDG coupled assay, UDG read, 4 h. Potency, µM (top dose mostly 115 µM), hits mostly inhibitors. 91,000 compounds, 0.14% hits. AID 1347430; further: nearly all actives have a fitted effect of over 65% in size
AID inh: blocks human AID cytidine deaminase activity. AID deamination FRET fluorescence, UDG-coupled, 4 h. Potency, µM (doses to about 115 µM), actives largely listed as inhibitors. 91,000 compounds, 0.32% hits; further: nearly all actives have a fitted effect of over 25% in size
Target sequence (Q9GZX7 whole entry, looked up): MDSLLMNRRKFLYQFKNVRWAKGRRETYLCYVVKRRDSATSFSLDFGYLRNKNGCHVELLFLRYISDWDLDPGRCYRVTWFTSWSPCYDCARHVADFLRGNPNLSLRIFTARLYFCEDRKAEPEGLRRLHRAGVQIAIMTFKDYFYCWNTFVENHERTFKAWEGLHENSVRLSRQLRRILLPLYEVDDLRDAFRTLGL
Hits are given with their value. The call rests on the fitted dose curve; in most records, active means well fitted curve in the direction sought with a large enough effect; inconclusive means small, poorly fitted or top-dose-only effect, or another doubt; inactive means no such curve, though single readings can be large; an effect the other way counts as inactive or inconclusive.

What do the screens show for `CCOc1ccc(-c2nc(CSCC(=O)N3CCN(c4ccc(F)cc4)CC3)c(C)o2)cc1`?
UDG counterscr: inactive; AID inh: inactive

Results for CCn1cc(C(=O)NCCc2ccc(OC)c(OC)c2)c(=O)c2cc(S(=O)(=O)N3CCCCCC3)ccc21 ?
UDG counterscr: inactive; AID inh: inactive

How did COc1ccccc1N1CCN(C(=O)c2cc3c(-c4ccccc4F)nn(C)c3s2)CC1 do in these assays?
UDG counterscr: inactive; AID inh: inconclusive

What do the screens show for `CCn1c(SCC(=O)c2ccc(C#N)cc2)nnc1-c1ccccc1C`?
UDG counterscr: inactive; AID inh: inactive

What do the screens show for `CCn1cc2nc(SCc3cccc(C(F)(F)F)c3)n(Cc3ccc(Cl)cc3)c(=O)c2n1`?
UDG counterscr: inactive; AID inh: 25µM

Results for CC(C)(C)C1CCc2c(sc(NC(=O)c3ccccc3F)c2C(=O)NCc2ccco2)C1 (configuration not stated) ?
UDG counterscr: inactive; AID inh: 11.2µM

Results for COc1cc(-c2nc3ccccc3s2)cc(OC)c1OC ?
UDG counterscr: inactive; AID inh: inactive

Results for COc1cc2c(=O)c(S(=O)(=O)c3ccc(C)cc3)cn(Cc3cccc(C)c3)c2cc1OC ?
UDG counterscr: inactive; AID inh: 40µM

Results for Brc1c(Br)c(Br)c2[nH]cnc2c1Br ?
UDG counterscr: inactive; AID inh: inactive

How did NC(=O)COc1cccc(C2CC(=O)Nc3nc(N4CCCCC4)sc32)c1 (configuration not stated) do in these assays?
UDG counterscr: inactive; AID inh: 28µM

How did COC1=C(OC)C(=O)c2ccccc2C1=O do in these assays?
UDG counterscr: inactive; AID inh: 44.7µM

How did COc1ccc2c(c1)Cc1sc(NC(=O)c3cccc(Br)c3)nc1-2 do in these assays?
UDG counterscr: inactive; AID inh: 50µM

Results for COc1ccc2[nH]c(C)c(C(=O)CN3CCC(Cc4ccccc4)CC3)c2c1 ?
UDG counterscr: 89µM; AID inh: inactive

Results for CC(C)n1nc(C(=O)Nc2cccc(S(=O)(=O)NC3=NCCC3)c2)c2ccccc2c1=O ?
UDG counterscr: inactive; AID inh: inactive

What do the screens show for `Cc1oc(-c2ccccc2)nc1CC(=O)Nc1ccc(OC(F)F)cc1`?
UDG counterscr: inactive; AID inh: inactive

What do the screens show for `CCOC(=O)c1nc2ccccc2nc1NCCc1ccc(OCC)c(OCC)c1`?
UDG counterscr: inactive; AID inh: inactive

What do the screens show for `CCOc1ccc(-n2c(Cc3ccccc3)nnc2SCc2nc(-c3cccs3)no2)cc1`?
UDG counterscr: inconclusive; AID inh: 32µM

What do the screens show for `Cc1nn(C)c(C)c1CNCc1ccc(N2CCOCC2)nc1`?
UDG counterscr: inactive; AID inh: inactive

What do the screens show for `CCOc1ccccc1NC(=O)C(CC)Sc1nc2ncccc2[nH]1` (configuration not stated)?
UDG counterscr: inactive; AID inh: inactive

Results for Cc1cc2c(cc1C)-c1ccccc1C2=O ?
UDG counterscr: inactive; AID inh: inactive

What do the screens show for `COc1ccccc1OCCCSc1nc(-c2ccc(C(C)(C)C)cc2)nc2cc(=O)[nH]n12`?
UDG counterscr: inactive; AID inh: inconclusive

Results for Cc1cc(-c2ccc(C)c(S(=O)(=O)N3CCCC(C)C3)c2)on1 (configuration not stated) ?
UDG counterscr: inactive; AID inh: 25.1µM

How did CCOC(=O)C1C(=O)C=C(c2ccco2)CC1c1ccccc1 (configuration not stated) do in these assays?
UDG counterscr: inactive; AID inh: inactive

What do the screens show for `O=C(Nc1cccc(Cl)c1)c1c(NC(=O)C(F)(F)F)sc2c1CCCC2`?
UDG counterscr: inactive; AID inh: inconclusive

What do the screens show for `CCOc1ccc(C(=O)c2cn(CC(=O)Nc3ccc4c(c3)OCO4)c3ccc(OCC)cc3c2=O)cc1`?
UDG counterscr: inactive; AID inh: inactive

What do the screens show for `CCn1cc2nc(SCc3cccc(Cl)c3)n(Cc3ccc(C)cc3)c(=O)c2n1`?
UDG counterscr: inactive; AID inh: inactive

How did COc1ccc(S(=O)(=O)Nc2cc(C(=O)O)ccc2C)cc1OC do in these assays?
UDG counterscr: inactive; AID inh: inactive

What do the screens show for `COCCSc1nnc(-c2ccc(Cl)cc2)n1-c1ccc(OC)cc1`?
UDG counterscr: inactive; AID inh: inactive

How did O=C(NC1(C(F)(F)F)C(=O)Nc2c1c(=O)[nH]c(=O)n2-c1ccc(Cl)cc1)c1ccco1 (configuration not stated) do in these assays?
UDG counterscr: inactive; AID inh: inactive

What do the screens show for `CCOC(=O)c1cccc(Nc2nc(C(=O)OCC)nc3ccccc23)c1`?
UDG counterscr: inactive; AID inh: inactive

How did Cc1ccc(NC(=O)COc2ccc(-c3nn(C)c(=O)c4ccccc34)cc2)cc1 do in these assays?
UDG counterscr: inactive; AID inh: inconclusive

Results for CCCOC(=O)c1cccc(Nc2nc(C(=O)OCC)nc3ccccc23)c1 ?
UDG counterscr: 89.1µM; AID inh: inactive

What do the screens show for `CCOc1ccc(CNc2nc(NCc3ccc(OCC)cc3)n(C(=O)C(C)C)n2)cc1`?
UDG counterscr: inactive; AID inh: inactive

What do the screens show for `Cc1ccccc1Cn1c(SCc2ccc(C(=O)NCc3cccs3)cc2)nc2ccncc21`?
UDG counterscr: inactive; AID inh: inactive

Results for CCCn1cc(S(=O)(=O)c2ccc(C)cc2)c(=O)c2cc(OC)c(OC)cc21 ?
UDG counterscr: inactive; AID inh: inactive

Results for Cc1cc(=O)n(Cc2ccc(F)cc2Cl)c2c1c(C)nn2-c1ccccc1 ?
UDG counterscr: inactive; AID inh: inactive

What do the screens show for `COc1ccccc1Cc1nc2ccccc2nc1SCC(=O)N1CCc2ccccc21`?
UDG counterscr: inactive; AID inh: inactive

What do the screens show for `CCOc1ccc(NC(=O)c2ccc3c(c2)NC(=O)CS3)cc1`?
UDG counterscr: inactive; AID inh: inactive

Results for Cn1c(=O)c2c(nc(NCc3ccccc3)n2Cc2ccccc2Br)n(C)c1=O ?
UDG counterscr: inactive; AID inh: inactive

What do the screens show for `COc1ccc(CCN2CCC(CNC(=O)c3cnn(-c4cccc(Cl)c4)c3C3CCN(C(=O)OC(C)(C)C)CC3)CC2)cc1`?
UDG counterscr: inactive; AID inh: 35µM

What do the screens show for `O=C1c2c(O)ccc(O)c2C(=O)c2c(NCCNCCO)ccc(NCCNCCO)c21`?
UDG counterscr: 39.8µM; AID inh: 10µM

What do the screens show for `COc1cc(NC(=O)c2cn(C3CCCC3)c(=O)c3c2c2ccccc2n3C)cc(OC)c1OC`?
UDG counterscr: inactive; AID inh: inactive

Results for COc1ccccc1C(=O)Nc1ccc(NC(=O)c2cccs2)cc1 ?
UDG counterscr: inactive; AID inh: inconclusive

How did O=C(COc1cc(Cl)cc(Cl)c1)N1CCNC1=O do in these assays?
UDG counterscr: inactive; AID inh: inactive

Results for Cc1ccc(C(C)NC(=O)Nc2ccc(Cl)cc2F)c(C)c1 (configuration not stated) ?
UDG counterscr: inactive; AID inh: 14µM

Results for CSc1ccc(/C=N/Nc2ccc(Cl)c(Cl)c2)cc1 ?
UDG counterscr: inactive; AID inh: inactive

What do the screens show for `O=C(/C=C/c1cccc2ccccc12)c1cccs1`?
UDG counterscr: inactive; AID inh: inactive
